Source: PubChem BioAssay (National Center for Advancing Translational Sciences (NCATS))
IL1B secr inh: inhibitors of inflammasome signaling (IL-1 beta secretion). THP-1 LPS/ATP IL-1B secretion, AlphaLISA, 16 h; stronger effect = lower value. actives 4.7% (n = 360,000). AID 743279. activity change, % at 57.5 µM; in the data active = activity change below about -50%; inconclusive = mostly about -30% to -49%
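THP-1 cells pretreated 1 hr with compounds (up to 57.5 uM final), then stimulated with LPS (250 ng/mL final) plus ATP (1.25 mM final); secreted IL-1B measured by AlphaLISA after 16 hr, decreased signal indicating inhibition.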
TDP1 cell noCPT: qHTS for Inhibitors of human tyrosyl-DNA phosphodiesterase 1 (TDP1): qHTS in cells in absence of CPT; DT40 Tdp1-/- hTDP1 cells, no CPT, ATP luminescence, 48 h; Potency, µM (highest dose often 46.2 µM), usual class: inhibitors; actives 15% (n = 420,000); note: nearly all actives have a fitted effect of over 55% in size
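A cellular qHTS used chicken DT40 cells lacking endogenous Tdp1 but carrying stably transfected human TDP1. Compounds were applied without camptothecin, and cell growth kinetics were judged by ATP-dependent luminescence after ≥48 hr.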
HT1080-NT tox: kills 2HG-producing HT-1080-NT fibrosarcoma cells | actives 1.6% (n = 360,000) | HT-1080-NT fibrosarcoma viability, CellTiter-Glo ATP luminescence, 48 h | Potency, µM (titrated, usually from 46.1 µM), most hits filed as cytotoxic;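 note: NT is the 2HG producing partner of a matched IDH1 knockdown line; nearly all actives have a fitted effect of over 55% in size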
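Toxicity toward the 2HG-producing NT line was scored as %Activity, normalised to DMSO and no-cell wells, from CellTiter-Glo luminescence after 48 hours' treatment.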
HT1080 IDH1KD tx: toxicity to HT-1080 IDH1 knockdown cells (counter line); HT-1080 IDH1 knockdown viability, ATP luminescence, 48 h; Potency, µM (highest dose often 46.1 µM), most hits filed as cytotoxic; actives 2% (n = 360,000); AID 686971
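Luminescent ATP read-out (CellTiter-Glo, 10 min at room temperature) after 48 h compound exposure at 37 °C gave viability of IDH1-knockdown HT-1080 cells. Activity was normalised to DMSO and cell-free wells, then fitted as concentration-response curves.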
TDP1 cell CPT: growth inhibition of DT40 Tdp1-/-;hTDP1 cells with camptothecin (screen for TDP1 inhibitors); chicken DT40 Tdp1-/-;hTDP1 cells + 20 nM CPT, ATP luminescence, 48 h; Potency, µM (highest dose often 46.2 µM), most hits filed as inhibitors; actives 12% (n = 420,000); note: nearly all actives have a fitted effect of over 55% in size
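Cell growth measured by CellTiter-Glo luminescence after a minimum 48 h, 37 C compound exposure with 20 nM CPT in Tdp1-knockout DT40 cells stably expressing hTDP1, seeded 400/well; qHTS titration format.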
Each line names hits and unclear results; the compound was inactive in the other large screens. Sampled rows, rich in hits. Any-hit rate of the full collection: about 19%. Unless noted, calls come from the whole dose curve; as a rule, active = well fitted curve in the direction sought with a large enough effect; inconclusive = small, poorly fitted or top-dose-only effect, or another doubt; inactive = no such curve, though single readings can be large; an effect the other way counts as inactive or inconclusive.

CCc1ccc2[nH]c3nc(SCC(=O)NNC(=O)c4ccc(C(C)(C)C)cc4)nnc3c2c1	IL1B secr inh -59.1, TDP1 cell noCPT 16.4µM, TDP1 cell CPT 20.6µM
Cn1c(=S)c2[nH]c(SCCN)nc2n(C)c1=O	TDP1 cell noCPT 5.8µM, TDP1 cell CPT 5.8µM
CC(=O)c1cccc(NS(=O)(=O)c2ccc(N/C=C\C(=O)c3ccc(C)cc3)cc2)c1	TDP1 cell noCPT 3.7µM, HT1080-NT tox inconclusive, HT1080 IDH1KD tx inconclusive, TDP1 cell CPT inconclusive
CCOC(=O)C1CSC2(CCC(c3ccccc3)CC2)N1 (stereo unspecified)	none
Cc1ccc(NS(=O)(=O)c2ccc3nc(-c4ccccc4)[nH]c3c2)c(Br)c1	TDP1 cell noCPT 23µM, TDP1 cell CPT 15µM (no result: IL1B secr inh, HT1080-NT tox, HT1080 IDH1KD tx)
O=c1[nH]c2ccccc2cc1CN(Cc1cccnc1)S(=O)(=O)c1ccc(Cl)cc1	IL1B secr inh -61, TDP1 cell noCPT 26µM, TDP1 cell CPT inconclusive
CC1(C(=O)NCC2CCCO2)Oc2cccnc2NC1=O (stereo unspecified)	none
Cc1ccc(NC(=O)CNC(c2ccccc2)c2ccccc2)c(F)c1	TDP1 cell noCPT inconclusive, TDP1 cell CPT inconclusive
CCOC(=O)N1CCN(C(=O)c2ccccc2NC(C)=O)CC1	none
Cc1ccc(S(=O)(=O)N(C)c2ccc(C(=O)NCC(c3ccco3)N(C)C)cc2)cc1 (stereo unspecified)	TDP1 cell noCPT inconclusive, TDP1 cell CPT inconclusive
COc1ccc(NC(=O)Cn2c(-c3ccc(F)cc3)cc(C(C)=O)c2C)c(OC)c1	none (no result: IL1B secr inh, HT1080-NT tox, HT1080 IDH1KD tx)
CC(C)(C)NC(=O)C1CCCN(S(=O)(=O)c2cccc3cccnc23)C1 (stereo unspecified)	TDP1 cell CPT inconclusive
O=C(NCC1CCCO1)c1cc(-c2ccccc2)nc2ccc(Br)cc12 (stereo unspecified)	TDP1 cell noCPT inconclusive, TDP1 cell CPT inconclusive
O=C(NCCN1CCN(c2cccc(Cl)c2)CC1)c1cccn2c(=O)c3ccccc3nc12	none
COc1ncccc1C(=O)N1CCOc2ccc(C(O)C(c3ccccc3)c3ccccc3)cc2C1 (stereo unspecified)	TDP1 cell noCPT inconclusive (no result: IL1B secr inh, HT1080-NT tox, HT1080 IDH1KD tx)
CCOC(=O)[C@@H](C)N(C(=O)OC(C)(C)C)S(=O)(=O)N(Cc1ccccc1)[C@H](C(=O)OC)C(C)C	TDP1 cell noCPT inconclusive, TDP1 cell CPT 23µM
O=C(COC(=O)c1cccc(Br)c1)Nc1ccc2[nH]c(=O)[nH]c2c1	none
COc1ccc(-c2oc3cc(O)c(OC)c(O)c3c(=O)c2OC)cc1	TDP1 cell noCPT 13µM, HT1080-NT tox inconclusive, HT1080 IDH1KD tx 21µM, TDP1 cell CPT 10µM
O=C(Nc1nc(-c2cc(Cl)sc2Cl)cs1)c1ccc(Br)s1	TDP1 cell noCPT 16µM, TDP1 cell CPT 18µM
CC(C)C(C)NC(=O)COc1ccc([N+](=O)[O-])cc1Cl (stereo unspecified)	TDP1 cell noCPT inconclusive, TDP1 cell CPT 8.2µM
COc1ccc(CC(=O)Nc2sc3c(c2C(=O)Nc2ccccc2)CCCCC3)cc1	TDP1 cell noCPT inconclusive (no result: IL1B secr inh, HT1080-NT tox, HT1080 IDH1KD tx)
COc1cccc(CNC(=O)C2(C)CCCCN2C)c1 (stereo unspecified)	none
CCC(=O)Nc1ccc2c(c1)OC[C@@H](C)N(C(=O)c1ccccn1)C[C@@H](C)[C@@H](OC)CN(C)C2=O	none
COc1ccc(-c2nc3c(c(=O)[nH]c(=O)n3Cc3ccccc3)n2Cc2ccccc2)cc1	IL1B secr inh inconclusive, TDP1 cell noCPT 21µM, HT1080-NT tox inconclusive, HT1080 IDH1KD tx inconclusive, TDP1 cell CPT 23µM
CCC(CO)Oc1cc(NC(=O)c2cccc(C)c2)c2ncn(C(C)C)c2c1 (stereo unspecified)	IL1B secr inh inconclusive, TDP1 cell noCPT inconclusive, TDP1 cell CPT inconclusive
COc1cc(OC)c(NC(=O)c2noc3c2CSc2ccccc2-3)cc1Cl	none (no result: IL1B secr inh, HT1080-NT tox, HT1080 IDH1KD tx)
CC(=O)N1CCCc2cc(S(=O)(=O)N3CCCC(C(=O)Nc4cccc(Cl)c4C)C3)ccc21 (stereo unspecified)	TDP1 cell noCPT inconclusive, TDP1 cell CPT 16µM (no result: IL1B secr inh, HT1080-NT tox, HT1080 IDH1KD tx)
Cc1ccc(NCc2nnc(SC(C)C(=O)N/N=C/c3ccc(C)o3)n2-c2ccccc2)cc1 (stereo unspecified)	none
Cc1cc(N2CCN(c3ccccn3)CC2)n2cc(-c3ccccc3)nc2n1	TDP1 cell noCPT 18.4µM, TDP1 cell CPT 20.6µM
CC(C)(C)c1ccc(C(=O)NCC(=O)NNC(=O)c2ccccc2O)cc1	TDP1 cell noCPT inconclusive, TDP1 cell CPT inconclusive
Cc1n[nH]c(=S)n(/N=C/c2cccs2)c1=O	TDP1 cell noCPT 6.51µM, TDP1 cell CPT inconclusive
COc1cc(/C=N/NC(=O)Cc2ccc(Br)cc2)cc(OC)c1O	HT1080-NT tox inconclusive
O=C(Cc1cccs1)Nc1nc(-c2ccc(F)c(F)c2)cs1	TDP1 cell noCPT 1.46µM, TDP1 cell CPT 8.2µM (no result: IL1B secr inh)
Cc1c(C(=O)N2CCC(n3nccc3NC(=O)C3CC3)CC2)[nH]c2ccc(Cl)cc12	HT1080 IDH1KD tx inconclusive, TDP1 cell CPT inconclusive
Cn1c(=O)c2cc(C(=O)NCCCN3CCN(c4cccc(Cl)c4)CC3)sc2c2ccccc21	TDP1 cell noCPT 2.9µM, TDP1 cell CPT inconclusive (no result: IL1B secr inh, HT1080-NT tox, HT1080 IDH1KD tx)
COc1ccc(NC(=O)CC2C(=O)N(c3ccc(F)cc3)C(=O)N2Cc2ccco2)cc1 (stereo unspecified)	TDP1 cell CPT inconclusive (no result: IL1B secr inh, HT1080-NT tox, HT1080 IDH1KD tx)
Cc1cc(C(=O)CN2C(=O)NC(C)(c3ccc(F)c(F)c3)C2=O)c(C)n1C1CC1 (stereo unspecified)	TDP1 cell noCPT 5.8µM, TDP1 cell CPT 7.3µM
CN(C)CCCNC(=O)c1ccc(Oc2ccccc2)cc1	TDP1 cell noCPT inconclusive
CCOC(=O)c1c(S(=O)(=O)NCC(=O)Nc2ccc(C)c(Cl)c2)c(C)n(C)c1C	none (no result: IL1B secr inh, HT1080-NT tox, HT1080 IDH1KD tx)
CC1CCN(c2oc(-c3ccco3)nc2S(=O)(=O)c2ccccc2)CC1	IL1B secr inh -53, TDP1 cell noCPT inconclusive
COc1ccc(N2CCN(C(c3cccs3)c3nnnn3C3CCCC3)CC2)cc1 (stereo unspecified)	TDP1 cell noCPT 16.4µM, TDP1 cell CPT 20.6µM
Cc1cc(C)cc(Cn2ncc(Cl)c(Cl)c2=O)c1	IL1B secr inh -119.7, TDP1 cell noCPT 11.6µM, HT1080 IDH1KD tx 16.4µM, TDP1 cell CPT 8.2µM
Cc1cc(C(=O)NCCCC(=O)O)c(C)o1	none
COc1cccc(C(=O)Nc2ccccc2N2CCCC2)c1	TDP1 cell noCPT inconclusive, TDP1 cell CPT 18.4µM
COc1ccc(-c2nc3ccc(C)cn3c2Cc2ccccc2)cc1OC	IL1B secr inh inconclusive, TDP1 cell noCPT 23.1µM, HT1080-NT tox inconclusive, HT1080 IDH1KD tx inconclusive, TDP1 cell CPT 18.4µM
O=c1[nH]cc([N+](=O)[O-])cc1Br	TDP1 cell noCPT inconclusive, TDP1 cell CPT 20.6µM
COc1ccc(S(=O)(=O)N2CCCC(C(=O)Nc3cccnc3)C2)cc1Cl (stereo unspecified)	TDP1 cell noCPT 15µM, HT1080 IDH1KD tx inconclusive, TDP1 cell CPT 16µM
COc1ccc(CNC(=O)[C@H](Cc2ccccc2)NC(=O)CC[C@H]2O[C@@H](n3ccc(=O)[nH]c3=O)[C@H](O)[C@@H]2O)cc1	none
COc1cccc(-c2nc(NCC3CCCO3)c3ccccc3n2)c1O (stereo unspecified)	IL1B secr inh -84, TDP1 cell noCPT inconclusive, TDP1 cell CPT inconclusive
COc1ccc(OCCn2c(N)nc3ccccc32)cc1	TDP1 cell noCPT 23µM, TDP1 cell CPT inconclusive
